What all share (experiment): NCI-60 one-dose screen, 48 h (100 = growth as untreated, 0 = no growth, -100 = all killed)
Details in all cases: 10 µM unless noted

Assay [1] deals with NCI-H226 lung.
Assay [2] relates to NCI-H322M lung.
The subject of assay [3] is HOP-62 NSCLC.
In assay [4] the test system is NCI-H460 lung.
Assay [5] relates to HOP-92 NSCLC.
Assay [6] relates to NCI-H522 lung.
Assay [7] concerns A549/ATCC NSCLC.
For assay [8], the system named is 786-0 renal.
The subject of assay [9] is COLO 205 colon.
The test system of assay [10] is DU-145 prostate.

14 compounds from PubChem BioAssay (NCI) can be followed below.

The panel holds about 83,000 compounds, 20% with a hit somewhere; the sample as a whole holds those more often.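 Treatment: one concentration, 48 hours, 96-well format. Scoring: percent growth, with anything below 10 considered active.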 Unmarked numbers belong to inactive results. Calls of active or inactive are those of the source.

As for `c1ccc2c(NCCCn3ccnc3)c3oc4ccccc4c3nc2c1`, the growth in [1] was -1.35% (active); in [2], -13.4% (active); in assay [3], 19.5%; in assay [4], -19.3% (active); in assay [5], -23.7% (active); in [6] it was -23.1% (active). In addition, the growth in [7] is 10.5%; in assay [8], 2.46% (active); in [9] it was -30.9% (active); in assay [10] it was -17.2% (active).

Turning to `COc1ccc(-c2nc3ccc(-c4nnc(SCC(=O)Nc5ccc(C(=O)/C=C/c6ccc(Cl)cc6)cc5)o4)cc3[nH]2)cc1OC`, the growth in assay [1] was 98.5%; in assay [2] it was 95.8%; in [3] it was 103%; in assay [4], 103%; in assay [5], 105%; in [6], 98.4%. Besides, the growth in assay [7] was 103%; in [8], 103%; in assay [9], 116%; in assay [10], 109%.

On to `O=C(N/N=C/c1ccco1)c1[nH]c2ccc(Br)cc2c1-c1ccccc1`, for which the growth in assay [1] was 50.1%; in assay [2], 42.1%; in [3] it was 35.4%; in assay [4], 2.19% (active); in assay [5], 48.7%; in assay [6], -39.7% (active). Also, the growth in assay [7] was 35.4%; in assay [8], 16.4%; in assay [9] it was -35.2% (active); in assay [10] it was 13.4%.

Turning to `C#Cc1nc(C2=C(C)C(O)/C(=N/O)C2)cs1` (stereo not given), the growth in assay [1] is 107%; in [2], 102%; in [3] it was 111%; in assay [4], 104%; in assay [5], 41.8%; in [6], 15.5%. Moreover, the growth in assay [7] was 96.5%; in assay [8] it was -92.2% (active); in assay [9], 128%; in assay [10], 87%.

`O=C(CCN1C(=O)/C(=C/c2ccccc2F)SC1=S)N1CCOCC1`: the growth in assay [1] was 105%; in [2], 80.5%; in assay [3] it was 117%; in [4] it was 90.7%; in assay [5] it was 133%; in assay [6], 41.4%. In addition, the growth in assay [7] is 102%; in assay [8], 77.4%; in assay [9], 108%; in assay [10], 57.5%.

Consider `COc1cccc(-c2nn(-c3ccccc3)cc2-c2ccnc(N3CCN(C(=O)c4ccccc4)CC3)c2)c1`, for which the growth was 109% in assay [1]; 105% in [2]; 113% in assay [3]; 81.8% in assay [4]; 71.2% in [5]; 77.1% in assay [6]. Further, the growth in [7] was 71.7%; in assay [8], 102%; in assay [9] it was 97.7%; in assay [10] it was 91.5%.

In the case of `Cc1cccc2sc(/N=C(\N)C(Br)Br)nc12`, the growth was 42.8% in assay [1]; 48.8% in assay [2]; 67% in assay [3]; 1.4% (active) in [4]; 47.6% in assay [5]; -76% (active) in [6]. For the same compound, the growth is 37.4% in assay [7], 31.6% in assay [8], 27% in assay [9] and 4.67% (active) in assay [10].

For `Cc1cccc(/C=C/c2nn3c(-c4ccco4)nnc3s2)c1`, the growth in assay [1] is 96.5%; in assay [2], 94.4%; in assay [3], 100%; in assay [4], 102%; in assay [5], 119%; in assay [6] it was 95.2%. For the same compound, the growth in [7] is 95.3%; in [8], 97.6%; in assay [9], 107%; in assay [10], 105%.

As to `N/C(=N\c1nc2c(Cl)cc(Cl)cc2s1)C(Cl)(Cl)Cl`, the growth in [1] is 73.5%; in [2], -55.6% (active); in [3], 20.1%; in assay [4], -1.22% (active); in [5], 46.4%; in assay [6], 82.4%. The growth is -12.9% (active) in [7], 85.4% in assay [8], -16% (active) in assay [9] and -27.8% (active) in assay [10].

With `OC1CCN(CCCOc2c3ccc(Cl)cc3nc3c2oc2ccccc23)CC1`, the growth in [1] was -6.33% (active); in assay [2], -16.3% (active); in assay [3] it was 12.5%; in [4] it was -9.21% (active); in assay [5] it was -4% (active); in assay [6] it was -48.9% (active). In addition, the growth is 9.13% (active) in assay [7], -30.7% (active) in assay [8], -69% (active) in assay [9] and -0.646% (active) in assay [10].

As for `CCOc1ccc2nc(NC(=O)c3ccc(C(F)(F)F)cc3)sc2c1`, the growth in assay [1] was 107%; in assay [2] it was 107%; in assay [3], 118%; in [4] it was 101%; in assay [5], 139%; in assay [6], 94.4%. Also, the growth is 101% in assay [7], 99.6% in [8], 117% in assay [9] and 105% in assay [10].

On to `Cc1sc2c(c1C)c(=O)nc1c(-c3nc(-c4ccc(F)cc4)no3)n[nH]n12`, for which the growth in assay [1] is 93.1%; in assay [2], 103%; in assay [3] it was 91.8%; in assay [4] it was 107%; in [5] it was 91.2%; in [6], 100%. Besides, the growth is 106% in assay [7], 99.4% in [8], 119% in assay [9] and 109% in [10].

Consider `COc1ccc(/C=N/Nc2ccnc3cc(Cl)ccc23)cc1Cl`, for which the growth was 69% in [1]; -64.1% (active) in [2]; -42.9% (active) in assay [3]; -79% (active) in assay [4]; -57.6% (active) in assay [5]; -73.7% (active) in assay [6]. In addition, the growth in assay [7] is -41.6% (active); in [8] it was -94.9% (active); in assay [9], -82.7% (active); in assay [10], -57% (active).

With `Cc1ccc(/C=C/c2nn3c(-c4ccco4)nnc3s2)cc1C`, the growth was 106% in assay [1]; 97.1% in [2]; 100% in [3]; 104% in assay [4]; 93.9% in [5]; 104% in [6]. Also, the growth in assay [7] is 94%; in assay [8], 100%; in assay [9], 126%; in [10], 103%.
